DAX1 inh-1: inhibitors of human orphan nuclear receptor DAX1 (NR0B1); inhibition, % at 6.75 µM; HEK293 Gal4-DAX1 luciferase reporter, luminescence; 340,000 tested, 0.99% active; AID 504766;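 active = inhibition above the mean over all tested compounds plus 3 SD, cut at about 4.2% in these data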;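 also: 0% = DAX1-transfected cells with DMSO and 100% = empty-vector control cells with DMSO; inhibition shows as a rise in luminescence from relieved DAX1 repression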
Target sequence (P51843 207-470 limits assumed): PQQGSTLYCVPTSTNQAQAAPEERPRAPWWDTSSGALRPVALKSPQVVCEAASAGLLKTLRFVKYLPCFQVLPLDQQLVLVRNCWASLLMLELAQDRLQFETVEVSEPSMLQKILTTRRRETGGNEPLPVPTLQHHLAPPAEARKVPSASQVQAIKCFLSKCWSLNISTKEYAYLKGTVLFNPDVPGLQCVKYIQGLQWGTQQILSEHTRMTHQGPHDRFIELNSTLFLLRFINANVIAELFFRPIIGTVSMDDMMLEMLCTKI
DAX1 inh-2: inhibitors of DAX1 repression of SF-1 activated StAR promoter. HEK293T StAR-luciferase reporter, SF-1/DAX-1 repression relief. inhibition, % at 6.8 µM. 370,000 tested, 1.1% active. AID 652010;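 active = inhibition above the mean over all tested compounds plus 3 SD, cut at about 3.6% in these data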;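 also: 0% = DAX-1 cells with DMSO and 100% = cells lacking DAX-1 with DMSO; higher inhibition means more luminescence from relief of DAX-1 repression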
ssDAF12 agonist: S. stercoralis DAF-12 activation, primary screen; HEK293 ssDAF-12/GRIP1 lit1-tk-luc reporter, luminescence; % of 3 µM dafachronic acid response; activation, % at 6.8 µM; 370,000 tested, 1% active;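 active = activation above the mean over all tested compounds plus 3 SD, cut at about 0.9% in these data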;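 also: 0% = DMSO-only wells and 100% = 3 µM delta7-dafachronic acid wells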
hgDAF-12 ag: agonists of H. glycines DAF-12 nuclear receptor; activation, % at 6.8 µM; 370,000 tested, 1.8% active; HEK293 GAL4-hgDAF12 UAS-luciferase reporter, agonist luminescence; normalized to butyrate control; AID 687014;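 active = activation above a cutoff set at the mean of all screened compounds plus 3 SD, cut at about 10% in these data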;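 also: 0% = DMSO wells and 100% = sodium butyrate wells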
hcDAF12 agonist: activators of H. contortus DAF-12 nuclear receptor. HEK293 hcDAF-12 lit1-tk-luc reporter, luminescence; 0% DMSO, 100% Δ7-dafachronic acid. activation, % at 6.8 µM. AID 652067. 370,000 tested, 1.4% active;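 active = activation above the mean of all tested compounds plus 3 SD, cut at about 5.5% in these data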;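 also: 100% = response to 3 µM Δ7-dafachronic acid high control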
SMARCA2 act: SMARCA2 function activation, primary screen. MG213 cells, MMTV-luciferase reporter, dexamethasone, overnight. activation, % at 9.1 µM. 370,000 tested, 1% active; in the data active = activation above about 7.8%;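 also: 0% = vehicle wells and 100% = reference activator wells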
DAX1 inh confirm: NR0B1 (human) inhibition, confirmation | shares compounds with DAX1 inh-2 | HEK293T StAR-promoter luciferase reporter, SF-1/DAX-1 repression | inhibition, % at 6.8 µM | 2,400 tested, 87% active | AID 652134;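 active = inhibition above the average of every tested compound plus 3 SD, cut at about 3.8% in these data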;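 also: 0% = DAX-1 cells with DMSO and 100% = no DAX-1 control cells with DMSO; active compounds raise luminescence by relieving repression of the StAR reporter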
SF1 AF2mut Luc: counter-screen for DAX1 inhibitors: nonselective inhibitors with SF-1 AF2 mutant | 2,400 tested, 78% active | inhibition, % at 6.8 µM | shares compounds with DAX1 inh-2 | HEK293 StAR-luciferase, luminescence;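 active = inhibition above the mean of all tested compounds plus 3 SD, cut at about 3% in these data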;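 also: 0% = DAX-1 transfected cells with DMSO and 100% = cells without DAX-1 with DMSO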
SMARCA2 act conf: SMARCA2 activation, confirmation screen; shares compounds with SMARCA2 act; activation, % at 9.1 µM; 3,500 tested, 30% active; MG213 cells, MMTV-luciferase with dexamethasone, luminescence, overnight; MG213 cells expressing E1A, Rb sequestered; DMSO wells 0%, reference activator 100%; AID 652260;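 active = activation above its plate's cutoff, the mean activation of tested wells plus 3 SD, cut at about 7.9% in these data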
GAL4-VP16 Luc: counter-screen for SMARCA2 activators: GAL4-VP16 luciferase reporter activation | shares compounds with SMARCA2 act | HEK293 GAL4-VP16 pG5luc reporter, luciferase luminescence; scaled: DMSO wells 0%, SAHA wells 100% | activation, % at 9.1 µM | 3,500 tested, 41% active;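 active = activation above the solvent-only control well mean plus 3 SD, averaged across control plates, cut at about 5.2% in these data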
LXRb hcDAF ctr: activates human LXR-beta, counter-screen for hcDAF-12 agonists. AID 743027. shares compounds with hcDAF12 agonist. activation, % at 6.8 µM. 3,400 tested, under 10 active. HEK293 Gal4-LXR tk-luc reporter, luminescence, 24 h; normalized: DMSO 0%, positive control 100%;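 active = mean percent activation of the reporter above a cutoff set as the average over tested compounds plus their standard deviation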
Target sequence (P55055 whole entry, looked up, the tested form may be a part): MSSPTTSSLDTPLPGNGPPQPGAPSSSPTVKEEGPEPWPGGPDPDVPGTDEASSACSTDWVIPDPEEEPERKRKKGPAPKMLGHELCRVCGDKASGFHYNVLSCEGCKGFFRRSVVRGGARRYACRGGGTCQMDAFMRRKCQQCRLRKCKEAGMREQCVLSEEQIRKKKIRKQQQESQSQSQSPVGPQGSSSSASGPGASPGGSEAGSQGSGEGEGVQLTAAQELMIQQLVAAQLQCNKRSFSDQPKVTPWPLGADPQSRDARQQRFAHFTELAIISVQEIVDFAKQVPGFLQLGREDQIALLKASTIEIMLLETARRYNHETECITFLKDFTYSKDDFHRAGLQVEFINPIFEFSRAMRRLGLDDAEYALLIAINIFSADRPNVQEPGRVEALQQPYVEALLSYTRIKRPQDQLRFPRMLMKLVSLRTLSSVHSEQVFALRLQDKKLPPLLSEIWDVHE
hcDAF12 conf: hcDAF-12 agonism, confirmation assay | AID 743032 | shares compounds with hcDAF12 agonist | 3,400 tested, 61% active | activation, % at 6.8 µM | HEK293 hcDAF-12 lit1-tk-luc reporter, luminescence; % of Δ7-dafachronic acid response;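 active = mean activation across triplicate tests above the threshold derived from the earlier primary screen, cut at about 5.5% in these data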;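 also: 0% = DMSO only wells and 100% = 3 µM Δ7-dafachronic acid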
hgDAF12 conf: confirmation of H. glycines DAF-12 agonists; 3,300 tested, 80% active; activation, % at 6.8 µM; shares compounds with hgDAF-12 ag; HEK293 GAL4-hgDAF12 luciferase reporter, agonist mode; percent of butyrate response;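 active = mean activation over triplicate wells above the hit cutoff derived from the earlier primary screen, cut at about 11% in these data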;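 also: 0% = DMSO low control and 100% = 2 mM sodium butyrate high control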
LXRb DAF12 ctr: LXR-beta agonism as DAF-12 counter-screen; HEK293 Gal4-LXR luciferase reporter, 24 h; activation, % at 6.8 µM; AID 743051; shares compounds with hgDAF-12 ag; 3,300 tested, under 10 active;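 active = mean activation of the triplicate above a set limit carried over from the primary screen, none filed active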
Numbers without * were called inactive; nt = no result given; ! = repeats disagree. This is a sample that favours compounds with a hit; in the whole collection about 4.8% have one here.

SMILES	DAX1 inh-1	DAX1 inh-2	ssDAF12 agonist	hgDAF-12 ag	hcDAF12 agonist	SMARCA2 act	DAX1 inh confirm	SF1 AF2mut Luc	hgDAF12 conf	LXRb DAF12 ctr	others
CC(=O)Oc1ccc2c(=O)c(-c3ccccc3)coc2c1	0.2	5.9*	-1.4	13.5*	1.5	10.3*	6.5*	4.0*	9.5	0.4	SMARCA2 act conf=3.4;GAL4-VP16 Luc=5.6*
C/C(N)=C(/C#N)C(=O)CSc1nnc(-c2ccc(OC(F)F)cc2)o1	6.3*!	4.8*	0.2	19.7*	6.8*!	6.1	10.6*	8.2*	13.5*	0.8	LXRb hcDAF ctr=0.9;hcDAF12 conf=7.3*
CCC[C@@H](/C=C/C(=O)OC(C)(C)C)Sc1ccccc1OC	nt	-0.4	-0.4	-1.8	0.4	-0.5	nt	nt	nt	nt
O=c1[nH]c(SCc2ccc([N+](=O)[O-])cc2)nc2[nH]ncc12	0.5	0.6	-0.2	4.5	-0.3	2.3	nt	nt	nt	nt
O=C(c1ccc2c(c1)OCO2)N1CCCc2ccccc21	0.5	0.4	-0.4	0.6	1.1	1.6	nt	nt	nt	nt
CCOc1ccc(CN(C)c2nc(-c3cccnc3)nc3ccccc23)cc1OC	-2.9	-0.6	-1.2	-5.2	-3.5	-2.8	nt	nt	nt	nt
CC(C)N1CCC(N2CCN(Cc3ccc(Oc4ncccn4)cc3)CC2CCO)CC1 (centres undefined)	1.9	-0.1	-0.5	-0.5	0.7	0.8	nt	nt	nt	nt
CC(C)Cc1nnc(NC(=O)c2ccc3c(c2)OCCO3)s1	0.5	8.1*	0.2	15.3*	5.8*	4.9	14.7*	7.1*	13.4*	0.8
Cc1ccc2nc(-c3ccc(F)cc3)c(CC3CCCCC3)n2c1	nt	6.6*	1.5*	13.9*	9.7*	4.4	3.3	5.0*	9.9	0.3	LXRb hcDAF ctr=0.1;hcDAF12 conf=4.6
CC(C)NC(=O)c1ccc(NC(=O)CC2SC(N3CCCC3)=NC2=O)cc1 (centres undefined)	-0.1	-0.7	-1.6	1.6	-0.5	-1.7	nt	nt	nt	nt
COc1cccc(N=c2oc3ccc(OC)cc3cc2-c2nc3ccccc3[nH]2)c1	2.3	4.7*	3.6*	16.1*	15.4*	8.3*	-1.1	-2.0	6.7	0.4	SMARCA2 act conf=3.6;GAL4-VP16 Luc=12.1*;LXRb hcDAF ctr=0.1;hcDAF12 conf=6.3*
CCn1c(COc2ccc(C)cc2)nc2ccccc21	0.7	0.7	-1.2	7.8	0.9	5.5	nt	nt	nt	nt
O=C(COc1ccccc1[N+](=O)[O-])Nc1ccc2c(c1)OCO2	2.7	6.7*	0.3	15.5*	9.2*	7.4	6.8*	4.1*	11.8*	0.7	LXRb hcDAF ctr=0.8;hcDAF12 conf=5.8*
Cc1csc(NC(=O)c2oc3ccccc3c2C)n1	1.7	13.7*	2.1*	18.6*	18.3*	5.6	13.4*	8.0*	17.1*	1.5	LXRb hcDAF ctr=2.1;hcDAF12 conf=18.1*
CC(=O)Nc1ccc(CN2C(=O)C(C)(C)ON=C2c2ccc(NC(C)=O)cc2)cc1	nt	-0.1	-1.0	-1.5	-0.7	0.6	nt	nt	nt	nt
COC(=O)C(C(=O)OC)C1CCCCC1NS(=O)(=O)c1ccc(C)cc1 (centres undefined)	nt	1.4	-1.2	-2.1	-0.6	-3.1	nt	nt	nt	nt
NC(=O)c1cc(Cl)ccc1OCC(=O)Nc1ccc2c(c1)OCO2	1.2	12.2*	0.4	15.6*	2.5	5.4	12.3*	8.7*	14.8*	0.8
Cc1cc(/C=C\c2ccccc2)nc2ccccc12	5.6*	6.0*	0.8	15.4*	10.3*	3.9	6.4*	4.1*	16.7*	0.5	LXRb hcDAF ctr=0.8;hcDAF12 conf=8.6*
COc1ccc(NC(=O)c2ccc3c(c2)N(C)CCS3)cc1	0.9	7.3*	0.8	23.9*	5.4	1.8	12.0*	7.5*	18.9*	0.8
COc1ccccc1NC(=S)N/N=C/c1ccc(O)cc1	0.6	5.5*	-0.6	18.7*	6.1*	2.5	15.6*	8.4*	19.7*	1.1
O=C(Nc1ncccc1O)c1ccc2c(c1)OCCO2	8.1*	32.7*	1.3*	60.2*	7.2*	1.4	41.8*	21.8*	57.5*	0.8	LXRb hcDAF ctr=1.8;hcDAF12 conf=4.0
CCc1cccc(C)c1NC(=O)CN1C(=O)NC(C)(CCC(C)C)C1=O (centres undefined)	1.0	-1.0	-0.8	2.0	0.8	-2.7	nt	nt	nt	nt
CC(C)CC(=O)Nc1ccc(-c2nc3ccccc3c(=O)[nH]2)cc1	1.5	5.0*	-0.1	15.7*	3.2	2.8	16.5*	7.6*	20.6*	1.2
Cc1cccc(NC(=O)c2cnc3ccccn3c2=O)c1	0.9	7.7*	0.5	22.4*	8.8*	2.7	10.6*	4.4*	16.6*	1.2	LXRb hcDAF ctr=1.6;hcDAF12 conf=6.1*
O=C(NCCS(=O)(=O)NCCc1ccccc1)c1ccc2c(c1)OCO2	4.3*	10.3*	1.1*	15.0*	5.6*	3.7	7.9*	3.1*	13.9*	0.7
Cc1ccc(N=Nc2c(N)n[nH]c2N)cc1	-0.3	0.9	-0.9	6.4	1.9	1.5	nt	nt	nt	nt
COc1cccc(C2NC(=O)CCC2[N+](=O)[O-])c1 (centres undefined)	0.0	0.8	-0.8	-3.7	-1.6	3.6	nt	nt	nt	nt
Cc1nc2cc(NC(=O)C3(C)CCCN(C(C)C)C3)ccc2o1 (centres undefined)	nt	-0.4	-1.4	5.0	0.0	-0.5	nt	nt	nt	nt
CCOc1cc(N2CCOCC2)c(OCC)cc1NC(=O)COC(=O)c1ccc(OC)c([N+](=O)[O-])c1	-0.7	0.3	-0.2	2.0	1.7	0.6	nt	nt	nt	nt
COC(=O)Nc1ccccc1C(=O)N1CCC(O)(c2ccc(Cl)cc2)CC1	-0.3	-0.5	-0.5	0.9	-0.6	0.7	nt	nt	nt	nt

Bioassay records (PubChem BioAssay)
